Source: PubChem
In the library only some 12% were active in any assay of this set; here they are far more common.
HP1b chromo inh – HP1-beta chromodomain-methylated histone interaction inhibition. P83916. AlphaScreen HP1-beta / biotin-H3K9me3 peptide binding. Potency, µM (titrated, usually from 114 µM), for inactives: at the highest dose activity change, negative = inhibition, usual class: inhibitors. hit rate 0.56% among 390,000. AID 540317; also: potency is read from the fitted curve at half-maximal effect; nearly all actives have a fitted effect of over 70% in size
Target sequence (P83916 whole entry, looked up): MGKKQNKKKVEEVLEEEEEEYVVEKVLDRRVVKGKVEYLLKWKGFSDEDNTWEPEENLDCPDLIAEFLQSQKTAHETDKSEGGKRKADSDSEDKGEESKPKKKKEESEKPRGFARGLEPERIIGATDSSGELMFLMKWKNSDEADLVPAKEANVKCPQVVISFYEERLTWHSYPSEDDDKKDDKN
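Compound inhibition of the preformed complex between 50 nM HP1-beta and 50 nM biotinylated H3K9me3 peptide was read by AlphaScreen. Buffer was PBS pH 7.4 with 0.01% Tween-20. Incubations ran 30 min at room temperature, with 10 ug/mL donor/acceptor beads.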
G9a inh-1 – blocks human histone lysine methyltransferase G9a; AID 504332; Q96KQ7; hit rate 8.8% among 350,000; G9a H3K9 monomethylation, AlphaScreen, 2 h; Potency, µM (titrated, usually from 102 µM), for inactives: top-dose activity, negative = inhibition, most hits filed as inhibitors; also: potency is read from the fitted curve at half-maximal effect; % is scaled to controls: 0 for no effect and ±100 for the full control effect; nearly all actives have a fitted effect of over 75% in size
Target sequence (Q96KQ7 913-1193 limits assumed): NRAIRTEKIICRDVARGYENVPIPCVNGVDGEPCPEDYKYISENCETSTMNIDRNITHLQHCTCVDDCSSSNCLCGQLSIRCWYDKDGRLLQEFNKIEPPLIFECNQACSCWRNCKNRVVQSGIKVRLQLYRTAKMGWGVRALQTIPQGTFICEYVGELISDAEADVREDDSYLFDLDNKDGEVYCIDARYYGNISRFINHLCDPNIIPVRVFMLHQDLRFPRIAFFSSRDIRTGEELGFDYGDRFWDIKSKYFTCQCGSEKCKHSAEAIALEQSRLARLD
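AlphaScreen read-out: biotin-H3K9 peptide (500 nM) methylation by 20 nM enzyme with 20 uM SAM, 2 h at room temperature after 15 min compound preincubation; anti-monomethyl H3K9 antibody plus donor/acceptor beads, 10 min dark.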
Sfp PPTase inh – inhibitors of Bacillus subtilis Sfp phosphopantetheinyl transferase; Biochemical Sfp PPTase activity, qHTS; Potency, µM, without a hit: largest response in the series, negative = inhibition, usual class: inhibitors; Q9F4F7; hit rate 3.5% among 310,000;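 also: the enzyme is Sfp with the accession as filed and its product quenches rhodamine fluorescence; potency is read from the fitted curve at half-maximal effect; 0% = enzyme reaction without inhibitor and -100% = no enzyme wells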
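Fluorescence-quenching assay: 15 nM Sfp-PPTase preincubated 15 min at room temperature with compound, then 5 uM rhodamine-CoA and 12.5 uM BHQ-2-labelled YbbR peptide added. Fluorescence (ex 525/em 598 nm) read at start and after 30 min; difference gives rate.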
BAZ2B block – inhibitors of human BAZ2B bromodomain. AlphaScreen BAZ2B-H3K14Ac peptide displacement. Q9UIF8. hit rate 4.4% among 360,000. Potency, µM (top dose mostly 114 µM), for inactives: at the highest dose activity change, negative = inhibition, hits mostly inhibitors; also: potency is read from the fitted curve at half-maximal effect; % is scaled to controls: 0 for no effect and ±100 for the full control effect; nearly all actives have a fitted effect of over 60% in size
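Inhibition is scored as reduced AlphaScreen emission. The BAZ2B/b-H3(5-23)K14Ac complex (50 nM each) in PBS pH 7.4, 0.01% Tween-20 meets compound (up to 110 uM) for 30 min at RT before bead addition.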
JMJD2A Tudor inh – blocks the human JMJD2A Tudor domain | hit rate 4.4% among 390,000 | AlphaScreen JMJD2A-Tudor / H3K4me3 peptide binding | Potency, µM (top dose mostly 114 µM), for inactives: top-dose activity change, negative = inhibition, usual class: inhibitors | O75164; also: potency is read from the fitted curve at half-maximal effect; % is scaled to controls: 0 for no effect and ±100 for the full control effect; nearly all actives have a fitted effect of over 50% in size
L3MBTL1 inh-1 – blocks human L3MBTL1; AlphaScreen L3MBTL1–H3K9me1 peptide binding; AID 485360; hit rate 0.66% among 230,000; Q9Y468; Potency, µM (series often up to 57.1 µM), for inactives: at the top dose activity, negative = inhibition, actives largely listed as inhibitors; also: potency is read from the fitted curve at half-maximal effect; % is scaled to controls: 0 for no effect and ±100 for the full control effect; nearly all actives have a fitted effect of over 60% in size
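Displacement of a biotinylated histone H3(1-15) peptide monomethylated at Lys9 (75 nM) from L3MBTL1 (50 nM) was measured by AlphaScreen after a 30 min room-temperature compound incubation; cefsulodin titration served as intraplate control.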
Sfp PPTase conf – confirmation of Bacillus subtilis Sfp PPTase inhibitors | Sfp PPTase enzymatic assay, qHTS titration | shares compounds with Sfp PPTase inh | Potency, µM (top dose mostly 114 µM), without a hit: at the top dose activity change, negative = inhibition, actives largely listed as inhibitors | hit rate 79% among 380 | AID 2701;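 also: potency is read from the fitted curve at half-maximal effect; plate controls were uninhibited Sfp reaction for no effect and no enzyme control for full effect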
Target sequence (Q9F4F7 whole entry, looked up): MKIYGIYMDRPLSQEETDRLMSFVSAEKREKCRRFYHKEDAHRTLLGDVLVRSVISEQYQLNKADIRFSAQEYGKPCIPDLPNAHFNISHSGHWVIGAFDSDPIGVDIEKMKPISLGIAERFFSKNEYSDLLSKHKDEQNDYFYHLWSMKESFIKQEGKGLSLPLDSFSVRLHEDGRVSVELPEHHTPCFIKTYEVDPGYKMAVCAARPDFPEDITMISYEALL
Sfp PPTase gel – Inhibits B. subtilis Sfp phosphopantetheinylation; shares compounds with Sfp PPTase inh; purified Sfp, gel-based phosphopantetheinylation read-out; Potency, µM, actives largely listed as inhibitors; hit rate 20% among 210;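 active = potency below 100 µM; inconclusive = dose-dependent response but potency above 100 µM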;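 also: band intensities scaled against SCH202676 control wells before curve fitting; potency is an IC50 for inhibitors of Sfp transfer activity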
L3MBTL1 inh-2 – blocks human L3MBTL1 methyl-lysine binding | shares compounds with L3MBTL1 inh-1 | L3MBTL1 methyl-lysine binding inhibition, biochemical qHTS | Potency, µM, actives largely listed as inhibitors | hit rate 91% among 500 | AID 540279; also: potency is read from the fitted curve at half-maximal effect; nearly all actives have a fitted effect of over 70% in size
L3MBTL1 ctr – interferes with AlphaScreen signal in L3MBTL1 counterscreen. shares compounds with L3MBTL1 inh-1. AlphaScreen counterscreen, signal inhibition. Potency, µM (series often up to 57.1 µM), for inactives: at the highest dose activity change, negative = inhibition, hits mostly inhibitors. 500 tested, under 10 active. AID 602224; also: potency is read from the fitted curve at half-maximal effect; 0% is about no effect
G9a inh-2 – inhibits human G9a histone lysine methyltransferase, hit confirmation | shares compounds with JMJD2A Tudor inh | G9a H3K9 monomethylation, AlphaScreen, 2 h | Potency, µM, hits mostly inhibitors | hit rate 89% among 370 | AID 588344; also: potency is read from the fitted curve at half-maximal effect; nearly all actives have a fitted effect of over 65% in size
* hit, by the source's call; i = inactive; ? = inconclusive; / = no result shown; [ ] = another dose, or the depositor's remark. Unless noted, calls follow the shape of the dose curve; as a rule, active = well fitted curve in the direction sought with a large enough effect; inconclusive = small, poorly fitted or top-dose-only effect, or another doubt; inactive = no such curve, though single readings can be large; an effect the other way counts as inactive or inconclusive.

SMILES	HP1b chromo inh	G9a inh-1	Sfp PPTase inh	BAZ2B block	JMJD2A Tudor inh	L3MBTL1 inh-1	L3MBTL1 inh-2	L3MBTL1 ctr	others
COc1ccc(NC(=O)CSc2nc3nc(C)c(Cc4ccccc4Cl)c(C)n3n2)cc1OC	-15%	-40%[59 µM]	/	-24%	-35%	/	/	/
COc1ccc(Br)cc1CNc1ccc(O)cc1	?	?	20µM*	40µM*	?	?	/	/	Sfp PPTase conf=?;Sfp PPTase gel=?;G9a inh-2=3.2*
COCCn1c(C)cc(C(=O)COC(=O)c2cc3c(s2)CCC3)c1C	?	45µM*	2%	40µM*	35µM*	10µM*	6.7*	?
O=C(CSc1nc(-c2ccccc2)nc2c1Cc1ccccc1O2)Nc1ccc(C(=O)O)cc1	32µM*	-4%	79µM*	13µM*	10µM*	10µM*	6*	?
CCOC(=O)c1c(NC(=S)Nc2ccc(F)cc2)sc2c1CCC2	11%	-21%	-6%	-2%	-24%	/	/	/
COc1cc(S(=O)(=O)n2ccnc2C(C)C)ccc1Br	14%	-1%[59 µM]	/	-12%	-10%	/	/	/
Cc1cccc(CNC(=O)CCCn2c(=O)c3cccn3c3ccc(F)cc32)c1	63%	23%[59 µM]	/	-2%	1%	/	/	/
O=C(O)c1ccc2c3c(cccc13)C(=O)N(c1ccccc1)C2=O	?	20µM*	5%	56µM*	?	13µM*	2.7*	4%
Cc1c(P(=S)(c2ccccc2)c2ccccc2)c2ccccc2n1Cc1ccccc1	/	/	/	/	-6%	/	/	/
Cc1cc(-c2nc3c4c5c(sc4[nH]c(=O)n3n2)CCC5)c(C)o1	?	?	28µM*	50µM*	?	8.9µM*	9.5*	-1%
O=C(OCc1ccccc1)c1cccnc1	/	1.4µM*	32µM*	/	/	/	/	/	Sfp PPTase conf=37µM*;Sfp PPTase gel=?;G9a inh-2=2.6*
O=C(O)CC/C(=C\c1cccc(NC(=O)c2ccccc2Cl)c1)c1nc2ccccc2s1	54%	-41%	18%	?	-10%	35µM*	?	-3%
Cc1ccc(C)c(/C(O)=C2/C(=O)C(=O)N(CCN3CCOCC3)C2c2ccco2)c1 (stereo not given)	?	?	10%	22µM*	79µM*	25µM*	11*	6%
CCN1CCN(c2nc(Nc3cccc(OC)c3)nc(N)c2[N+](=O)[O-])CC1	6%	24%[2.33 µM]	17%	-17%	?	/	/	/
Cc1ccnc(NC(=S)N2CCN(c3cccc(C(F)(F)F)c3)CC2)c1	-13%[57 µM]	1µM*	2.5µM*	20µM*	1µM*	/	/	/	Sfp PPTase conf=15µM*;G9a inh-2=0.28*
CCOc1cc(C2CC(=O)Nc3c2c(C)nn3-c2nc(C)cc(C)n2)ccc1O (stereo not given)	50%	2%[59 µM]	/	-12%	-3%	/	/	/
COc1ccccc1CNc1ccc(N2CCCCC2)cc1	32µM*	?	18µM*	13µM*	32µM*	?	/	/	Sfp PPTase conf=47µM*;Sfp PPTase gel=i;G9a inh-2=1.1*
N#Cc1c(=O)c2nc(NCCCO)ncc2n2c(=O)c3ccccc3[nH]c12	28%	45µM*	0%	13µM*	56µM*	10µM*	6*	45%
COC(=O)c1ccccc1NC(=O)CCS(=O)(=O)c1ccc(Br)cc1	3.2µM*	2.2µM*	1%	2µM*	4µM*	8.9µM*	2.7*	4%
Cc1cc(C)c2nc(N3C(=O)C(O)=C(C(=O)c4ccco4)C3c3cccc(O)c3)sc2c1 (stereo not given)	-9%	-48%[2.33 µM]	/	?	?	32µM*	24*	0%
COc1cccc(-c2nc(NCc3cnc(C)cn3)c3ccccc3n2)c1	/	/	-11%	/	/	/	/	/
O=C(COc1ccccc1)Nc1nc(-c2cccnc2)cs1	25%	?	/	9%	-5%	-10%	/	/
O=C(O)c1ccc2c(c1)C(=O)N([C@H](Cc1ccc(Cl)cc1)C(=O)O)C2=O	/	6%[12.7 µM]	25%	-9%	-15%	-7%	/	/
COc1ccc(CCNC(=O)CCCCn2c(=O)c3ccccc3n(CC(=O)Nc3ccccc3C)c2=O)cc1OC	38%	3%[59 µM]	/	1%	-5%	/	/	/
CCCCC1(C)OC(=O)C(=Cc2ccc(SC)cc2)C(=O)O1 (stereo not given)	29%	-1%[59 µM]	20%	-3%	2%	/	/	/
Clc1ccc(CCNC(c2ccc(Cl)cc2)c2nnc(-c3ccccc3)o2)cc1 (stereo not given)	89%	65%[59 µM]	/	49%	60%	/	/	/
Cn1c(=O)[nH]c(=O)c2c1nc(SCCN1CCCCC1)n2Cc1ccccc1	48%	-7%[12.7 µM]	16%	0%	-1%	10%	/	/
COc1cccc(=O)c2c(C)n(-c3ccc(C(=O)O)cc3)c(C)c12	-16%	?	4.5µM*	?	-29%	25µM*	21*	-15%
